TTR transcr act – TTR transcription activators in neuroblastoma reporter cells, primary screen, cell-based, luminescence, SH-SY5Y, TTR promoter Gaussia luciferase; 100% = recombinant luciferase protein wells; activation, % at 16.7 µM; 92,000 compounds, 1.3% hits;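 active means activation above the mean of all tested compounds plus 3 SD, cut at about 9.5% in these data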;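 further: cells exposed to compounds for one day before reading; 0% = median of all test compound wells on the plate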
TTR inh HuH7 – TTR promoter reporter inhibitors in hepatoma cells, counter-screen for TTR transcription activator project, cell-based, luminescence, HuH7 hepatoma | shares compounds with TTR transcr act | HuH7 TTR promoter-Gaussia luciferase reporter | inhibition, % at 16.7 µM | 1,100 compounds, 4% hits;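 active means average inhibition above the solvent-only control wells' mean plus 3 SD, cut at about 15% in these data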;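 further: 0% = cells with DMSO only and 100% = cells with inhibitor control FD; inhibitors lower well luminescence so higher value means more inhibition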
TTR act confirm – TTR transcription activators, retest, confirmation, cell-based, luminescence, SH-SY5Y, triplicate | SHSY5Y TTR promoter Gaussia luciferase; 100% = purified Lucia enzyme wells, no cells | activation, % at 16.7 µM | shares compounds with TTR transcr act | 1,100 tested, under 10 active;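 active means mean activation above a set limit taken from the earlier primary screen, cut at about 11% in these data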;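 further: 0% = DMSO-treated cells and 100% = recombinant Lucia luciferase without cells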
Numbers without * were called inactive. The full list was thinned out, with hits kept by preference.

SMILES | TTR transcr act | others
N#Cc1cc(Oc2cccnc2)c(Oc2cccnc2)cc1C#N | 6.6
CC(C)c1nc2sc3c(=O)[nH]c(=S)[nH]c3c2c2c1CCCC2 | -0.2
C[C@H](CO)N1C[C@H](C)[C@H](CN(C)Cc2ccc(Oc3ccccc3)cc2)Oc2ccc(NC(=O)Nc3cccc4ccccc34)cc2CC1=O | -5.0
Cc1c(C(=O)N2CCc3ccccc3C2)oc2ccc(S(=O)(=O)N3CCCCCC3)cc12 | 0.7
C/C(=N\NC(=O)c1ccccn1)c1ccc(Cl)cc1 | -1.6
CCCn1c(SCC(=O)N2CCCc3ccccc32)nnc1-c1ccccn1 | 0.1
C/C=C/C(=O)OCC(=O)Nc1ccc(OC)c(OC)c1 | 0.8
O=C(C=Cc1ccco1)N1CCOCC1 | 2.1
COc1ccc(CNc2nc(SC)n[nH]2)cc1OC | 6.4
COC(=O)CCN1CCC2CC1c1cc(Cl)ccc12 (stereo not drawn) | -0.8
CCOC(=O)C(C)NC(=O)C(NC(=O)C1CCC(CC)CC1)C(C)C (stereo not drawn) | 10.5*
CCn1cc(S(=O)(=O)NC2CCCCC2)cn1 | 1.6
COc1cc2c(cc1OC)CN(C(=O)Nc1ccccc1Cl)CC2 | 1.4
Cc1ccccc1OCCn1c(S(=O)(=O)O)nc2c(N)ncnc21 | 9.9* | TTR inh HuH7=-16.1;TTR act confirm=0.2
COc1ccc(/C=C/C(=O)Nc2ccc(OC)cc2[N+](=O)[O-])cc1 | 12.6* | TTR inh HuH7=-0.3;TTR act confirm=1.7
Cc1nn2cc(-c3ccccc3)nc2[nH]c1=O | 10.2* | TTR inh HuH7=0.9;TTR act confirm=-0.1
O=C(NCc1csc2ccccc12)Nc1cc(Cl)cc(Cl)c1 | 1.4
CN(CCc1ccccc1)C(=O)c1cccc(NC(=O)Cc2cccc(NC(=O)C3CCN(C(=O)c4ccccc4)CC3)c2)c1 | 9.9* | TTR inh HuH7=-6.5;TTR act confirm=0.3
CCC(=O)Nc1cc(-c2nn(CC(=O)N3CCCCC3)c(=O)c3ccccc23)ccc1N1CCOCC1 | 0.0
Cc1ccc(S(=O)(=O)CCC(=O)OC(C)c2nnc(-c3cccs3)o2)cc1 (stereo not drawn) | -1.1
Cc1ccnc(SCC(=O)c2ccc(Br)s2)n1 | 0.9
CCn1nnc(NC(=O)C(c2ccccc2)c2ccccc2)n1 | -0.8
O=S(=O)(N1CCCCCC1)N1CCNCC1 | -0.7
Cc1cc(C)n(Cc2ccc(Cl)c(Cl)c2)c(=O)c1S(=O)(=O)c1ccccc1 | -1.8
C[C@@H]1CN([C@H](C)CO)C(=O)c2cc(NC(=O)Cc3cn(C)c4ccccc34)ccc2O[C@H]1CN(C)C(=O)Nc1ccc2c(c1)OCO2 | -3.9
SMILES | TTR transcr act | others
Cc1cc(C)c(C)c(OCC(=O)O/N=C(\N)c2ccncc2)c1 | 0.0
O=C(CSC(=S)N1CCCC1)c1ccccc1 | 0.0
Cc1cn([C@H]2C[C@H](O)[C@@H](CNCc3ccc(N4CCN(C)CC4)cc3F)O2)c(=O)[nH]c1=O | 3.4
Cc1cc(N2CCN(C(=O)c3ccco3)CC2)n2ncnc2n1 | -1.7
O=c1c2cc3cc(Cl)ccc3nc2ncn1CCc1ccc(O)cc1 | -0.5
O=C(COC(=O)C(CO)NS(=O)(=O)c1ccc(Br)cc1)Nc1ccc2c(c1)OCCO2 (stereo not drawn) | 2.6
CCOC(=O)C1CCCN(Cc2cc(Br)c(OC)cc2OC)C1 (stereo not drawn) | 2.8
CCCN1CCC(NC(=O)C2CCCCC2C(=O)O)CC1 (stereo not drawn) | 1.4
C[C@H](CO)N1C[C@H](C)[C@@H](CN(C)S(=O)(=O)c2ccc3c(c2)OCCCO3)OCc2cnnn2CCCC1=O | 2.2
CCN(CC(=O)Nc1ccc(NC(C)=O)cc1)C(=O)c1c(-c2c(F)cccc2Cl)noc1C | 17.0* | TTR inh HuH7=-10.2;TTR act confirm=-0.3
COc1ccc(OCC(=O)Nc2ccc(S(=O)(=O)N3CCCCC3)cc2)cc1 | -0.7
Cc1csc(NC(=O)c2nc3nccc(C)n3n2)n1 | 11.2* | TTR inh HuH7=-7.8;TTR act confirm=-1.0
CCOc1ccccc1-c1nc(C(N)=O)c2[nH]c(=O)n(-c3ccc(F)cc3)c2n1 | 0.8
CC(C)n1c(O)c(N=NC(=O)CNC(=O)CCc2ccccc2)c2ccccc21 | 2.1
Cn1nnc(NC(=S)NC(=O)/C=C/c2ccco2)n1 | 7.8
CSc1nnnn1-c1ccc(C(=O)O)cc1 | 18.9* | TTR inh HuH7=-7.1;TTR act confirm=0.2
CCOC(=O)c1ccccc1Cc1nc2ccccc2c(=O)[nH]1 | 1.9
CCCCNC(=O)Nc1c(C(=O)OCC)[nH]c2ccccc12 | 1.0
CCCCCCCCN1C(=O)[C@H](CC(=O)NCCc2ccccc2OC)C[C@@]2(C(=O)OCC)CCCC=C12 | -1.7
COc1ccc(N2CCN(C(C)C(=O)N3CCCC3)CC2)cc1 (stereo not drawn) | 0.9
COc1ccc(CN2CCN(Cc3cccc(Oc4ccccc4)c3)CC2)c(OC)c1OC | -1.6
O=C(Cc1ccccc1)c1c[nH]c(C(=O)NCc2ccncc2)c1 | 2.4
C#CCOCCOCCOCCNc1nc(N2CCN(C(=O)[C@H](CCCN=C(N)N)n3cc(C(N)[C@@H](C)CC)nn3)CC2)nc(N2CCN(C(=O)[C@H](CCCCN)n3cc([C@@H](N)CC(N)=O)nn3)CC2)n1 (stereo partly drawn) | -1.6
CN(CCCn1ccc(N)nc1=O)Cc1ccco1 | 17.5* | TTR inh HuH7=-9.4;TTR act confirm=-0.4
Cc1cc(C(F)(F)F)cc(NNC(=O)NC(=O)c2ccccc2Cl)n1 | -0.8
SMILES | TTR transcr act | others
CC(=O)c1cc2c(cc1NC(=O)c1cnc(C)cn1)OCO2 | -0.4
COc1ccc(NC(=S)N(Cc2cccc(Br)c2)CC2CCC(C(=O)O)CC2)cc1 (stereo not drawn) | 43.4* | TTR inh HuH7=-21.1;TTR act confirm=-0.7
COc1ccc(NC(=O)CNC(=O)Cc2ccccc2)cc1 | -1.9
Cc1ccccc1OCC(=O)NC(=S)Nc1ccc(S(=O)(=O)NC2CCCCC2)cc1 | -4.7
O=C(Oc1ccc([N+](=O)[O-])cc1)O[C@H]1CC[C@@]23CCCN2C(=O)CCC[C@H]3C1 | -1.0
CN(/N=C/c1ccc([N+](=O)[O-])o1)c1ccccc1 | -2.2
O=C(NCCN1CCOCC1)c1cc(-c2ccco2)on1 | 3.0
COc1ccc(C(=O)C(C)C(C)=O)c(OCc2ccccc2)c1OC (stereo not drawn) | 14.0* | TTR inh HuH7=-19.8;TTR act confirm=-0.6
O=C(Cn1ccc(C(F)(F)F)n1)N/N=C/c1cccs1 | -1.4
CN(C)CCCNC(=O)c1ccc(-c2ccccc2)cc1 | 22.0* | TTR inh HuH7=-10.0;TTR act confirm=0.1
O=C(CSc1nnc(COc2ccccc2)o1)N1CCOCC1 | 3.0
NC(=O)[C@@H]1CCCN1C(=O)c1cc(COc2ccc3c(c2)CCCC3)on1 | 10.5* | TTR inh HuH7=-7.9;TTR act confirm=-0.5
Cc1ccc(C(=O)NCc2ccco2)cc1S(=O)(=O)Nc1cccc(C)c1C | 2.0
Fc1ccccc1CNCc1ccc2c(c1)OCO2 | 0.3
O=C(NCCS(=O)(=O)N1CCN(c2ccccc2F)CC1)c1c(F)cccc1F | -1.9
CS(=O)(=O)N(CC(=O)Nc1ccccc1C(=O)N1CCOCC1)c1ccc(Cl)cc1 | -0.8
NC(=O)c1nsc(C(=O)N(CC(=O)NC2CCCC2)c2ccc(F)c(Cl)c2)c1N | 16.6* | TTR inh HuH7=-26.0;TTR act confirm=-0.2
O=C(Nc1ccccn1)c1ccc(Cl)c(S(=O)(=O)N2CCOCC2)c1 | 2.0
CCCCNc1c(-c2ccc(OC)c(SC3CCCCC3)c2)nc2cc(C)ccn12 | -4.7
COc1ccc(NC(=O)Nc2ccc(OC)c(OC)c2)c([N+](=O)[O-])c1 | 1.9
O=C(Nc1c(F)cccc1F)C(c1ccccc1)c1ccccc1 | -0.1
COc1ccccc1-c1nnc(SCC(=O)NCc2ccco2)n1N | -0.8
Nc1cnccc1C(=O)O | 10.5* | TTR inh HuH7=-7.8;TTR act confirm=1.2
